Screens (PubChem)
RBX1-CUL1 inh – human ROC1-CUL1 E3 ligase inhibition. P62877+Q13616. in vitro K48 di-Ub FRET, acceptor:donor ratio, 45 min. inhibition, % at 10 µM. 140,000 compounds, 0.6% hits. AID 1347404; in the data active = inhibition above about 25%
Target sequence (P62877 whole entry, looked up): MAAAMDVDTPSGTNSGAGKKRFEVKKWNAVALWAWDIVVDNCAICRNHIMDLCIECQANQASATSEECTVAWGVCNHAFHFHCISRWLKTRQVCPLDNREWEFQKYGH
Target sequence (Q13616 whole entry, looked up): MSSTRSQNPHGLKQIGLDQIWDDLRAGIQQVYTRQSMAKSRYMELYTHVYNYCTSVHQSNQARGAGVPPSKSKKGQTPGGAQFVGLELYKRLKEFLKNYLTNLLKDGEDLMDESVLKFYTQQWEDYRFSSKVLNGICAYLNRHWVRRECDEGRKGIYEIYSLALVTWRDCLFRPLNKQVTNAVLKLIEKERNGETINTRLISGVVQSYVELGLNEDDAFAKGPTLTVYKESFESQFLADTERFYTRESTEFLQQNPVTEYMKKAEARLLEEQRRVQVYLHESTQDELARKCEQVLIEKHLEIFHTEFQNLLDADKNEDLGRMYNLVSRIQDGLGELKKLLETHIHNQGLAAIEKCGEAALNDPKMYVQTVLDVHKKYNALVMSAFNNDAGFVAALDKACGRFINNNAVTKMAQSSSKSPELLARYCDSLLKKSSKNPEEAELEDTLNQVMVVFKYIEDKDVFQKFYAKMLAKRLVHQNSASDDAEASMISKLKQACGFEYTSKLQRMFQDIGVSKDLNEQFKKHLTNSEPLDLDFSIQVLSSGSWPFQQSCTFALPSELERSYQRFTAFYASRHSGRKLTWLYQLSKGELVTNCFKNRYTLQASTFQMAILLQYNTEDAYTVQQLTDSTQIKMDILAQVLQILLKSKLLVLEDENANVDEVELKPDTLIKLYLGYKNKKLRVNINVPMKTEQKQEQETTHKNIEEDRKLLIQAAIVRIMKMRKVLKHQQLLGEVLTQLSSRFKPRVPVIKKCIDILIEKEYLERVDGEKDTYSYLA
* hit, by the source's call. The sample as a whole holds a higher share of hits than the screen did.

SMILES	RBX1-CUL1 inh
CCOc1ccc(NS(=O)(=O)c2cc3c(cc2Cl)NC(=O)CO3)cc1	8
CN(C)c1ccc(-n2cccc2/C=C2\C(=O)NC(=S)N(c3ccc(Br)cc3)C2=O)cc1	7
COCCOc1ccccc1C(=O)Nc1ccc(C)c(C)c1	5
COc1cccc2cc(C(N)=O)c(=Nc3ccc(O)cc3)oc12	0
Cc1c(Cl)cccc1NC(=O)c1cc(S(=O)(=O)N2CCCCC2)cn1C	-9
COC(=O)c1ccc(NC(=O)C2CC(=O)N(c3cc(C)ccc3C)C2)cc1 (stereo not given)	-3
CN1CC=C2C(C#N)C(=N)C(C#N)(C#N)[C@H](c3ccccc3F)[C@H]2C1 (stereo not given in full)	2
O=C(O)c1cccc(N2C(=O)/C(=C/c3ccc(Cl)cc3)SC2=S)c1	31*
O=C(C1COc2cc(S(=O)(=O)Nc3ccc(Cl)cc3)ccc2O1)N1CCCC1 (stereo not given)	2
CC(C)(C)c1ccc(S(=O)(=O)Nc2cc(SCC(=O)O)c(O)c3ccccc23)cc1	92*
CCN(CC)CN1C(=O)S/C(=C/c2ccc(N(CC)CC)cc2)C1=O	10
Cc1ccc(C(=O)O)cc1-n1c(C)ccc1-c1ccccc1	7
Cc1[nH][nH]c(=O)c1C(c1c(C)[nH][nH]c1=O)c1cn(Cc2cccc3ccccc23)c2ccccc12	39*
CCOC(=O)c1ccc(-c2c(Cl)cc(NC(C)=O)cc2Cl)o1	3
COc1ccccc1/C=C/C(=O)C1C=C(Br)C=C(Br)C(=O)C1=O (stereo not given)	28*
O=C1NN(c2cccc(Cl)c2)C(=O)/C1=C/c1cc(I)cc(I)c1O	1
COc1ccc(CCN2CCC(CN(C)C(=O)CCc3ccncc3)CC2)cc1	-3
COc1cccc(-c2nc(CS(=O)(=O)CC(=O)N3CCN(c4ccccc4)CC3)c(C)o2)c1	-4
COc1ccc(/C=C2/C(=N)N3N=C(C(F)(F)F)SC3=NC2=O)c(OC)c1OC	6
Cc1cc(/C=C2/SC(=S)N(CC(=O)O)C2=O)c(C)n1-c1ccccc1	16
CCN=C1CC=C(Br)C=C(C(=O)/C=C/c2c(Cl)cccc2Cl)C1=O	90*
CCCCN(C(=O)CCn1c(=O)oc2ccccc21)c1ccccc1	-5
O=C(O)c1cc2c3c(c1)C1CC=CC1C(c1ccc(Br)cc1)N3CC1CC=CC21 (stereo not given)	102*
Cc1ccc(NC(=O)CN2C(=O)S/C(=C\c3cccn3-c3cccc(C(=O)O)c3)C2=O)cc1C	48*
O=C1/C(=C\c2cccc(F)c2)SC(=S)N1c1cccc(C(F)(F)F)c1	-1
SMILES	RBX1-CUL1 inh
C=CCN1C(=O)/C(=C\c2c(OCC)ccc3ccccc23)SC1=S	4
O=C1CC(=C(c2ccccc2)c2ccccc2)C(=O)N1CCN1CCN(c2cccc(Cl)c2)CC1	-4
Cc1ccc(/C=C/C(=O)O)o1	35*
CCOC(=O)c1cc(NC(=O)c2ccc(N)cc2)cc(NC(=O)c2ccc(N)cc2)c1	0
Cc1ccc(CNC(=O)c2cc(-c3ccc(C)o3)nc3ccccc23)cc1	8
O=c1c2ccccc2nc(C(Cl)(Cl)Cl)n1Cc1ccc(F)cc1	0
COc1cc(CNc2ccc(O)cc2)cc(Cl)c1OCc1ccc(Cl)cc1	0
Cc1coc(C)c1C(=O)Nc1ccc(Cl)c(Cl)c1	7
O=C(O)COc1ccc(Br)cc1/C=C1\SC(=O)N(c2cccc(Cl)c2)C1=O	51*
Cc1ccc(C(=O)C2C(=O)C(=O)N(c3nccs3)C2c2cccc(OCc3ccccc3)c2)o1 (stereo not given)	16
CC1=NN(c2ccccc2)C(=O)/C1=C/c1ccc(OCCCOc2ccccc2)cc1	-10
Cc1ccc(C(=O)c2coc3c2cc(O)c2ccccc23)cc1	-8
CCc1ccc(CNc2ccc(O)cc2)cc1	-15
CN(C)c1ccc(/C=C\c2ccccc2)cc1	4
N#CC1C(=N)Oc2c(sc3ccccc23)C1c1ccccc1OC(=O)c1ccccc1 (stereo not given)	8
CCOc1cc(CNc2ccc(N3CCCC3)cc2)cc(Cl)c1OC	63*
O=c1/c(=C\c2cc(Cl)ccc2O)sc2n1C(c1ccccc1)C1=C(N=2)c2ccccc2CC1 (stereo not given)	-5
CCN(CC)CCN=CC1C(=O)N(c2c(Cl)cccc2Cl)c2ccccc21 (stereo not given)	4
Cc1cccc(N2CCN(C(=O)c3cn(CC(C)C)cc(C(=O)N4CCCCCC4)c3=O)CC2)c1C	-4
O=C(CN1CCN(c2cccc(Cl)c2)CC1)Nc1c(F)c(F)c(F)c(F)c1F	-13
Cc1ccc(C(=O)c2coc3c2C(=O)C(=O)c2ccccc2-3)cc1	4
O=C(c1ccc(-n2cccn2)cc1)N1CCCC(CO)(CCc2ccccc2)C1 (stereo not given)	8
COc1cc(C2C3=C(CC(C)(C)CC3=O)OC(=N)C2C#N)ccc1OCc1ccccc1 (stereo not given)	-2
CCc1cccc2c1=NC(=O)C=2c1sc(Nc2cccc(Cl)c2)nc1O	-7
COC(=O)c1ccccc1-n1c(CCC(=O)O)ccc1-c1ccccc1	5
SMILES	RBX1-CUL1 inh
C/C(=N/OC(=O)c1cccc2ccccc12)c1ccc(C)cc1	-4
Cc1ccc(OCC(O)CN2CCc3ccccc3C2)cc1 (stereo not given)	8
O=C(C(C(F)(F)F)C(F)(F)F)N1CCN(Cc2ccccc2)CC1	53*
CCN(CC)CCNC(=O)Cn1cnc2sc(C)c(S(=O)(=O)N3CCC(C)CC3)c2c1=O	-2
COc1cc(-c2c(F)c(F)c(F)c(F)c2F)nc(N)n1	35*
CCOC(=O)CC(NC(=O)Cn1nnc(-c2ccc(C(F)(F)F)cc2)n1)c1ccccc1Cl (stereo not given)	-1
COc1ccc(C(C)OC2CC(=O)CC3C(=O)c4cccc(O)c4C(=O)C23)cc1 (stereo not given)	2
O=C(CSc1nc(-c2ccccc2)cs1)NC1=NN(c2ccccc2)C(=O)C1	-16
CC(=O)c1cccc(NC(=O)/C=C/c2ccc(Br)cc2)c1	5
CCOC(=O)c1c(CSc2ccccc2)n(C)c2cc(Br)c(OCC(O)Cn3nc(C)cc3C)cc12 (stereo not given)	-4
CCc1cccc(NC(=O)CCc2c(C)nc3c(c2C)c(=O)n(C)c(=O)n3C)c1	4
CN(c1ccc(C(=O)Nc2cccc(N(C)S(C)(=O)=O)c2)cc1)S(C)(=O)=O	-3
Nc1ccccc1C(=O)Nc1cccnc1	-1
O=C1OCCN1CCNC(=O)C1(N2CCCCC2)Cc2ccccc2C1	-1
COC(=O)c1cc(-c2ccc(/C=C3/C(=O)NN(c4cccc(Br)c4)C3=O)o2)ccc1Cl	5
Cc1ccc(-n2c(=O)c3oc4ccccc4c3n(Cc3ccccc3)c2=O)cc1C	2
COc1ccc(C(=O)Nc2sc(C)c(-c3ccc(F)cc3)c2C(=O)OC(C)C)cc1[N+](=O)[O-]	-2
COC(=O)c1csc([N+](=O)[O-])c1SCc1ccccc1	7
O=C(O)c1ccc2c(c1)C1C=CCC1C(c1cccc3ccccc13)N2 (stereo not given)	95*
CCCC(C(=O)O)N1C(=O)/C(=C/C(C)=C/c2ccccc2)SC1=S (stereo not given)	29*
COc1ccc2c(OC)cc(=O)n(C)c2c1	-4
CC1C(=NC2(c3nnnn3-c3cccc(C(F)(F)F)c3)CCCCC2)C(=O)N(c2ccccc2)N1C (stereo not given)	1
O=C1NN(c2ccccc2)C(=O)/C1=C/c1ccccc1OCCCOc1ccccc1	9
CC1=NN(c2ccc(C)cc2)C(=O)/C1=C\c1cccnc1	82*
Cc1ccc(NC(=O)/C=C/c2ccc(Cl)cc2)c(Br)c1	-8
SMILES	RBX1-CUL1 inh
CC(=O)N1c2ccccc2C2(O)N=C(C)SC12 (stereo not given)	44*
COC(=O)c1cccc(-c2ccc(/C=C3\Sc4ccccc4C3=O)o2)c1	6
COC(=O)c1cccc(-c2ccc(/C=C3/C(=O)NN(c4ccc(C)c(C)c4)C3=O)o2)c1	4
C=CCOc1c(Br)cc(CNc2ccc(C(=O)O)cc2)cc1OCC	9
COC(=O)c1ccc2ncccc2c1	-16
COc1cc2nc(NCc3ccc(C)cc3)n3nc(-c4ccccc4)nc3c2cc1OC	-2
O=C(CNC(=O)c1ccccc1)OCc1cc(=O)n2ccsc2n1	-22
COC(=O)c1ccc(Cn2cnc3scc(-c4ccc(OC)cc4)c3c2=O)cc1	-11
CC(=O)Oc1c(Br)cc2oc(=O)sc2c1Br	34*
